# Sampled rows, rich in hits. Any-hit rate of the full collection: about 3.3%.
# USP28 inh – inhibitors of human USP28 deubiquitinase; Q96RU2; purified USP28, Ub-rhodamine cleavage fluorescence, 30 min; inhibition, % at 25 µM; hit rate 3% among 47,000; AID 1645857
# Target sequence (Q96RU2 whole entry, looked up): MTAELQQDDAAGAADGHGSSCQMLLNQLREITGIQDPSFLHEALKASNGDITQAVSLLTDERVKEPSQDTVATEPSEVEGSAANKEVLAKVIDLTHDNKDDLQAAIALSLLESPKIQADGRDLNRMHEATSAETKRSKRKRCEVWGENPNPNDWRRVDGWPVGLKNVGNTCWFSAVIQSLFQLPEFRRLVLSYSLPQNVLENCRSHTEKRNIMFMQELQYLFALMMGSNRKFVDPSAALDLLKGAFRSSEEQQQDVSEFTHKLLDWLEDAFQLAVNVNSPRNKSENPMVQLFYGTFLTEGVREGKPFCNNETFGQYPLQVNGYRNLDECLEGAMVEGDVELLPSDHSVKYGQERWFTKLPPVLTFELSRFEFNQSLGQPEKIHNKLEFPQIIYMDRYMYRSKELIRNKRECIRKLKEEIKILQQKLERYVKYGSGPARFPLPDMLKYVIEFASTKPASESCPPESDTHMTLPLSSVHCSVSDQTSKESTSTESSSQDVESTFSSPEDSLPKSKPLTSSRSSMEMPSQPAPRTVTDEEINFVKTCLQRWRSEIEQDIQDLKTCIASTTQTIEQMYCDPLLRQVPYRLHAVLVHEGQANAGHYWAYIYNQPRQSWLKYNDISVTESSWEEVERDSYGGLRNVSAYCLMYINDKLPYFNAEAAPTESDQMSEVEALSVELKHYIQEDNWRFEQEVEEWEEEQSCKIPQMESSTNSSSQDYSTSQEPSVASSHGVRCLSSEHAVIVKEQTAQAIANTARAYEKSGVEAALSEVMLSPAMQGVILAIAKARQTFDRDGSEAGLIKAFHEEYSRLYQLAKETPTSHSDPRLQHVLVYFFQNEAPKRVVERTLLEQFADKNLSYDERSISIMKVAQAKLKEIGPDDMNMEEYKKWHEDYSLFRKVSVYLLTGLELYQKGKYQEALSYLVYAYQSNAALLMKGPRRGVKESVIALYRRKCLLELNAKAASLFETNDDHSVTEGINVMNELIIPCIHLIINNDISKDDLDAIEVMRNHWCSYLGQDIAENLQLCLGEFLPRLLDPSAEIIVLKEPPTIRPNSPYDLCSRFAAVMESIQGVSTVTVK
# OTUD3 block – human OTUD3 deubiquitinase inhibition; Q5T2D3; purified OTUD3, Ub-rhodamine fluorescence, 2 h; inhibition, % at 25 µM; hit rate 0.7% among 47,000
# Starred values were filed as active, the others as inactive. No stated cut-off is given here; in the data, active means inhibition above about 30%; inactive means the rest.
SMILES,USP28 inh,OTUD3 block
O=[N+]([O-])c1cccc(-c2noc(CSc3ccccc3)n2)c1,66.9*,15.6
Fc1cccc(-c2nnc3ccc(SCc4ccccn4)nn23)c1,11.7,15.1
CCOC(=O)c1ccc(NC(=O)Cn2c(=O)n(CC(=O)NCc3ccco3)c(=O)c3ccccc32)cc1,27.6,16.6
CN(C)S(=O)(=O)c1cccc(NC(=O)c2ccc(N3CCCC3=O)cc2)c1,44.2*,14.3
O=C(NCc1cccc(NC(=O)C2CC2)c1)Nc1cccc2ccccc12,1.7,41.8*
CC1=CC2=C(C=O)C(=O)[C@](C)(O)[C@@H](O)C2=CO1,-195.5,-133.2
Cc1ccc(S(=O)(=O)N2CCCCC2)cc1NC(=O)Cc1cccc(F)c1,59.7*,-3.1
COc1cccc(CNS(=O)(=O)c2ccc3c(c2)CCCN3C(=O)C2CCC2)c1,30.2*,0.2
CCOC(=O)c1ccc(S(=O)(=O)N2CCC(C(=O)OC(C)C(=O)Nc3cccc([N+](=O)[O-])c3)CC2)cc1 (configuration not stated),42.4*,14.7
Cc1cc(C)c(S(=O)(=O)N2CCC(C(=O)OC(C)C(=O)Nc3ccccc3-c3ccccc3)CC2)c(C)c1 (configuration not stated),2.7,6.8
O=C(NCCCc1nc2ccccc2n1Cc1ccc2ccccc2c1)c1ccco1,9.4,-4.0
CCn1nccc1C1CCCN1S(=O)(=O)c1ccc2c(c1)OCCO2 (configuration not stated),-0.5,2.4
CC(OC(=O)c1ccc(N2CCCC2=O)cc1)C(=O)Nc1ccc2c(c1)OCCO2 (configuration not stated),5.8,3.7
CC(C)(C)c1ccc(CN2CCN(c3ccc4c(c3)CCC4)C2=O)cc1,13.0,27.5
Cc1c(-c2cccc(Cl)c2)nc2ccccc2c1C(=O)NC1CCN(Cc2ccccc2)CC1,-13.2,-16.1
O=[N+]([O-])c1cccc(-c2nnc(-c3ccccn3)o2)c1,-5.8,0.0
Cc1nc(Cn2cnc(-c3nc(C(=O)N4CCCC4)c4ccccn34)c2)cs1,-12.2,-9.6
Cc1ccccc1Cn1c(=O)sc2ccccc2c1=O,24.2,13.5
CCN1C[C@@]23CN(C(=O)c4cc(C)on4)C[C@@H](C[C@@H]2S1(=O)=O)O3,-1.5,-4.2
COc1ccc(CC(=O)Nc2c(NCc3ccccc3)c3ccccc3oc2=O)cc1,33.6*,13.6
CC(=O)N1CCCc2cc(S(=O)(=O)NCc3ccc4c(c3)OCO4)ccc21,9.6,6.3
Cc1ccc2nc(-c3ccccc3)c(CN3CCN(c4cccc(Cl)c4)CC3)n2c1,-1.1,-0.1
O=C(NCc1ccncc1)c1ccc(Cn2cnc3ccccc3c2=O)o1,9.3,0.0
Cc1c(C(=O)N2CCCC2)cnn1-c1ccc(-c2nc(C(C)(C)C)no2)cn1,12.2,8.9
O=C(CCCn1c(=O)c2ccccc2n(CC(=O)c2ccc(F)cc2)c1=O)NC1CCN(Cc2ccccc2)CC1,-15.8,6.9
SMILES,USP28 inh,OTUD3 block
Cc1c(C)c2ccc(OCC(=O)N3CCC4(O)CCCCC4C3)c(C)c2oc1=O (configuration not stated),10.5,12.6
CCCN1Cc2cccc(C(=O)NCCc3ccccc3)c2C1=O,30.6*,5.3
CCCN1CCN(C(=O)c2nn(-c3ccccc3)c3c(=O)n(C)cnc23)CC1,-20.2,-7.4
Cc1ccc(-n2c(=O)[nH]c3c(C(N)=O)nc(-c4cccnc4)nc32)cc1,18.5,31.5*
O=C(Nc1cccc(C(F)(F)F)c1)c1ccc(-c2nc(-c3ccc(Cl)cc3Cl)cs2)cc1,-0.1,9.6
CCOc1ccc(C(=O)N2CCC(Nc3cccnc3)C2)cc1 (configuration not stated),-92.9,-81.3
Cc1ccc(NC(=O)Cn2cc(S(=O)(=O)N3CCCCCC3)ccc2=O)cc1,0.2,-4.7
